Measured values: PubChem BioAssay AID1053143 (Broad Institute, 2014)
Screen size: about 3,400 compounds; about 120 (3.5%) were called active. Only a sample is shown. Measured potencies and affinities stand elsewhere. Unmarked numbers belong to inactive results. How the calls were made is not given here.

Assay: HepG2 cell cytotoxicity, dose response, cytotoxicity control, ATP luminescence, cherry-pick, activator set 2 (AID 1053143)
Settings: HepG2 viability, CellTiter-Glo ATP luminescence, 72 h; series mostly up to 26 µM; activity change, negative = cytotoxicity: at the top concentration

Row | SMILES | activity change, negative = cytotoxicity
1 | O=C(/C=C/c1ccco1)Nc1cccnc1 | -4.29%
2 | COc1ccccc1/C=C/C(=O)Oc1cccc2cccnc12 | -14.1%
3 | CCc1ccc(NC(=O)c2cccnc2)cc1 | 4.52%
4 | CS(=O)(=O)N1CCc2nc(-c3ccccc3)sc2C1 | 0.131%
5 | Cc1ccc(/C=N/NC(=O)c2ccco2)cc1 | 7.95%
6 | Cc1ccc(CCC(=O)Nc2ccccc2F)s1 | 22.1%
7 | O=C(Nc1ccccc1F)Nc1ccccc1F | 15.9% [at 12 µM]
8 | COc1ccc(NC(=O)c2c(NC(=O)CCC(=O)O)sc(-c3ccccc3)c2C)cc1 | -7.68%
9 | CCCC(=O)Nc1sc(C(=O)Nc2cccc(N)c2)c(C)c1C(=O)OC | -11.7%
10 | c1ccc(Cn2c(-c3ccco3)nc3nc4ccccc4nc32)cc1 | -16.9%
11 | Cc1scc(C(=O)N/N=C/c2ccc(Cl)s2)c1C | -1.2%
12 | COc1ccc(-c2cn3cccc(C)c3n2)cc1Br | -4.83%
13 | CC(C)(C)c1cc(NCCCn2ccnc2)n2ncc(-c3ccccc3)c2n1 | -19.6%
14 | Cc1cc(C)n(-c2cc(C(C)(C)C)nc3c(-c4ccccc4)cnn23)n1 | -9.79%
15 | O=c1c2ccccc2nc2c3ccccc3c(NCc3ccccn3)nn12 | -3.53% [at 6 µM]
16 | C=CCSc1cc(C)nc2c(-c3ccccc3)cnn12 | -26%
17 | CN(C)c1ccc(C#Cc2ccc3cc(CCCO)oc(=O)c3c2)cc1 | 1.77%
18 | Cc1ccc(-n2nc3c(n2)/C(=N/O)CC/C3=N\O)cc1 | -13.2%
19 | CCCCCC(=O)Nc1nc2ccccc2[nH]1 | -10%
20 | Cc1ccc(-c2csc(NC(=O)c3cccc(C)c3)c2C(=O)O)cc1 | -4.95%
21 | N/C(=N\OC(=O)COc1ccccc1)c1ccccn1 | -7.81%
22 | CCCCNc1c(-c2ccc(SC3CCCCC3)cc2)nc2ccccn12 | -6.41%
23 | O=c1[nH]c(/C=C/c2ccc(Br)cc2)nc2ccccc12 | -13.3% [at 12 µM]

Row | SMILES | activity change, negative = cytotoxicity
24 | c1ccc([C@H]2CN3C(=N2)Sc2ccccc23)cc1 | -21.7% [at 12 µM]
25 | O=C(NC1CCCC1)c1cc(-c2ccc(Cl)cc2)on1 | -11.1%
26 | O=C(NC1CCCCC1)c1cc(-c2cccs2)on1 | -1.19%
27 | COc1cc2nn(-c3ccccc3N)nc2cc1OC | -9.19%
28 | Cc1ccc(NC(=O)c2sccc2C)nc1 | -18%
29 | CCOC(=O)c1sc(NC(=O)C2CCC2)cc1C | -22.4%
30 | CCOC(=O)c1sc(NC(=O)Nc2ccc(Cl)cc2)nc1C | -4.05% [at 12 µM]
31 | Cc1csc(NC(=O)Nc2cccc(Cl)c2)n1 | -9.02%
32 | Cc1ccc(C(=O)/C=C/Nc2ccccc2C(N)=O)cc1 | -20.8%
33 | Cn1cccc1C(=O)Nc1ccc(N2CCOCC2)cc1 | -18.9%
34 | COc1cccc2nc3cc(C)c(C)cc3nc12 | -12.1%
35 | CCCC1CCC(c2ccc(OCC)cc2)=CC1=O (stereo not given) | -5.38%
36 | Cc1ccc2nc(SCC(=O)c3ccc(O)cc3O)[nH]c2c1 | -3.55%
37 | Fc1ccccc1Cn1nnc(-c2ccc3c(c2)OCO3)n1 | -26.9%
38 | Fc1ccccc1COc1ccc(/C=N/n2cnnc2)cc1 | -11%
39 | CCN1C(=O)S/C(=C\c2ccc(N3CCOCC3)cc2C)C1=O | 21.6%
40 | O=C(Nc1nc2c(F)cccc2s1)c1ccco1 | -9.02%
41 | Cn1c(=NC(=O)c2cnccn2)sc2ccccc21 | -11.9%
42 | Cc1sc(NC(=O)C2CCCCC2)c(C#N)c1-c1ccccc1 | -2.58%
43 | COc1ccc2oc(C(=O)Nc3ccccn3)c(C)c2c1 | -22.9%
44 | CCOc1ccc2oc(C(=O)Nc3nccs3)c(C)c2c1 | -0.418%
45 | COc1ccc(N=C2SC(CC(=O)Nc3ccccc3)C(=O)N2Cc2ccco2)cc1 (stereo not given) | -1.28%
